About 740 (0.23%) of roughly 320,000 compounds were called active. Roughly 2% stayed inconclusive and do not appear here. Calls come from the whole dose curve; as a rule, active = well fitted activation curve with a large enough effect; inconclusive = small, poorly fitted or top-dose-only effect; inactive = no such curve, though single readings can be large or run the other way. The list comes from a sample in which actives are over-represented; it also holds similar structures and randomly drawn compounds.
Assay: qHTS Assay for Small Molecule Inhibitors of Mitochondrial Division or Activators of Mitochondrial Fusion; note: nearly all actives have a fitted effect of over 45% in size; for growth rescue (activation): % of control where 0% means no effect
Details: S. cerevisiae fusion-defective mutant growth rescue, CellTiterGlo 48 h; series mostly up to 46.1 µM; growth rescue (activation): at the top concentration
Description: NIH Chemical Genomics Center [NCGC] NIH Molecular Libraries Probe Production centers Network [MLPCN] MLPCN Grant: MH081279-01 Assay Submitter (PI): Jodi M. Nunnari NCGC Assay Overview: The budding yeast S. cerevisiae is a powerful system to study mitochondrial fusion. Unlike other organisms, yeast cells without functional mitochondrial DNA (mtDNA) can be propagated and studied as long as they maintain a mitochondrial compartment and are provided with a fermentable carbon source. When mitochondrial fusion is blocked in yeast, mitochondrial tubules rapidly fragment and division continues unopposed. Under conditions where fusion is compromised in mammalian cells, nearly identical changes in mitochondrial structure have been observed. Thus, these findings indicate that steady state mitochondrial structure in cells is a characteristic and specific indicator of fusion activity. Mounting evidence has pointed to a connection between mitochondrial dynamics and apoptosis in mammalian cells. These studies indicate that in mammalian cells mitochondrial dynamics are more integrated into cellular processes than in yeast cells and have evolved not only to distribute the organelle but also to aid in the regulation of cellular homeostasis. Mitochondrial fusion proteins attenuate apoptosis by inhibiting the release of cytochrome c from mitochondria, in part by controlling cristae structures. Thus, small molecules that inhibit mitochondrial […] may promote apoptosis and potentially act as novel chemotherapeutics and stimulation of apoptosis has become an attractive target of anti-cancer therapies. To identify inhibitors of mitochondrial division, we exploit the growth phenotypes of mitochondrial fusion-defective mutants. The temperature sensitive fusion alleles, such as fzo1-1 and mgm1-5, cause mitochondrial membranes to fragment in cells under non-permissive conditions and cells lose mtDNA, and are unable to grow in the presence of non-fermentable carbon source glycerol. Inhibiting mitochondrial division rescues growth. We have developed and optimized a luminescence cell viability assay in 1536 well format for the identification of inhibitors in the yeast mitochondrial fusion-defective assay.
The yeast glycerol stocks where kindly supplied by the laboratory of Dr. Jodi Nunnari, University of California, Davis. All yeast glycerol stock solutions were stored in single use aliquots at -80C. The CellTiterGlo luminescence reagent, containing luciferase and luciferin, were purchased from Promega, and the reagents were stored according to manufacturer's instructions. The Buffer components for the YPEG yeast growth medium were purchased from Sigma-Aldrich (St. Louis, MO). YPEG growth medium: 1% (w/v) yeast extract, 2% (w/v) Bacto-peptone, 3% Ethanol, 3% glycerol, 0.4mM Tryptophan, 0.36mM Adenine. qHTS Assay Protocol: 1.#Dispense 2.5 ul yeast growth medium per 1536 well plate. 2.#Transfer 23 nl per well of compound to plate. 3.#Dispense 2.5 ul yeast solution at appropriate seeding density per well. 4.#Incubate for 48 hours at 37C. 5.#Dispense 5 ul of CellTiterGlow solution per well. 6.#Incubate at ambient for 10 minutes. 7.#Read using bio-luminescence protocol on Viewlux.
Potency is the fitted concentration of half-maximal effect.

Growth rescue (activation), inactive:
COc1ccc(Nc2nc(-c3cccnc3)nc3ccccc23)cn1 12.2%
Cc1cc(NC(=O)Nc2c[nH]c(=O)[nH]c2=O)ccc1Br 0.148%
COc1ccccc1N(C)S(=O)(=O)c1ccc(C(=O)NC2CCCCCC2)cc1 -3.35%
O=C(CNC(=O)c1ccc(F)cc1)c1ccccc1 -3.34%
Cc1ccc(NC(=O)c2cc([N+](=O)[O-])ccc2Cl)c(O)c1 -3.88%
CCOc1ccc(-n2nc3ccc(NC(=O)c4ccc(OC)c(Cl)c4)cc3n2)cc1 -4.29%
CC(=O)Nc1ccc(S(=O)(=O)NCCc2ccccc2)cc1 -2.71%
COc1cc(C2NC(=O)NC(c3ccccc3)=C2C(C)=O)c(Br)cc1OCC(N)=O (stereo not drawn) 2.71%
O=C(NC1CCCC1)C(c1ccco1)N(C(=O)c1ccco1)c1ccc(F)cc1 (stereo not drawn) 0.928%
CCC(C)(C)n1nnnc1CN1CCN(c2nc3ccc(C)cc3cc2C#N)CC1 -0.559%
Cn1ncc2c(Nc3cccc4ccccc34)ncnc21 2.67%
COc1ccccc1NC(=O)c1cc(S(=O)(=O)NCCc2ccccc2)ccc1F -4.24%
Cc1ccc(O)c(CNc2nc3ccccc3n2C)c1 -1.24%
O=C(c1ccc(C(F)(F)F)cc1)C1CCCN(C(=O)c2csnn2)C1 (stereo not drawn) 2.59%
O=C(Cc1ccccc1)Nc1c(C(=O)N2CCCCCC2)cnn1-c1ccccc1 -1.61%
CN(C)C(=O)c1ccc(NC(=O)c2ccccc2-c2ccccc2)cc1 -1.29%
CC(CN1CCOCC1)OC(=O)c1ccc(Cl)cc1Cl (stereo not drawn) -1.69%
O=C(NCCCCCCCCCNC(=O)C(F)(F)F)C(F)(F)F 3.56%
COc1cc2ccccc2cc1C(=O)Nc1ccccc1C 1.86%
CCC(=O)c1ccc(OCC(=O)Nc2ccc(N3CCCCC3)cc2)cc1 0.121%
O=C(Nc1ccccc1-c1ccccc1)c1ccccc1[N+](=O)[O-] 2.36%
COc1ccc(CCNC(=S)N2CCN(S(=O)(=O)c3ccc(Cl)cc3)CC2)cc1 -0.0364%
COCCNC(=S)N/N=C/c1c(C)[nH]c2ccccc12 -4.82%
CCN(C(=O)CN1CCN(Cc2ccccc2)CC1)c1c(N)n(Cc2ccccc2)c(=O)[nH]c1=O -42.3%
C=CCn1c(CCNC(=O)c2ccccc2F)nnc1SCC(=O)Nc1ccc(OC)cc1 -3.75%
CC1CCN(c2ccc(-c3ccc(NC(=O)c4ccco4)cc3)nn2)CC1 13.5%
COc1ccc(CCNC(=O)CN2C(=O)CCSc3ccccc32)c(OC)c1 -10.5%
Cc1ccc(O)c(CNc2nc3ccccc3[nH]2)c1 -0.0891%
O=C(/C=C/c1ccccc1)Oc1coc(CSc2ncccn2)cc1=O 0.25%
CC(=O)OCCOCn1cnn2c(=O)c(Br)c(C)nc12 -1.24%
COc1ccccc1CN1CCCC(N2CCN(c3ccc(F)cc3)CC2)C1 (stereo not drawn) -2.15%
O=C(NCCc1ccc(Cl)cc1)c1cccc(N2CCCC2=O)c1 -2.8%
CCOc1ccc(/C(O)=C2\C(=O)C(=O)N(c3ccc(OC)cc3)C2c2ccccc2[N+](=O)[O-])cc1 (stereo not drawn) -5.38%
CSCCC(NC(=O)c1ccccc1)C(=O)N1CCCCCCC1 (stereo not drawn) 2.81%
Clc1ccc(C2[C@H]3CN(CC4CCCCC4)[C@H](c4ccccc4)C34CC2(c2cccnc2)C4)cn1 (stereo partly drawn) 4.84%
Nc1ncnc2c1c(I)cn2[C@@H]1C[C@H](N)[C@@H](O)[C@H]1O -0.615%
O=C(C(NS(=O)(=O)c1cccc2nsnc12)c1ccccc1)N1CCN(c2ccccn2)CC1 (stereo not drawn) 8.47%
CC(/C=C/C1(O)C(C)CC(=O)CC1(C)C)OC1OC(CO)C(O)C(O)C1O (stereo not drawn) -0.841%
COc1ccc(CNC(=O)CNC(=O)c2sc3ccccc3c2Cl)cc1OC -3.78%
COc1ccc(/C=C/c2c(-c3cccc(C)c3)oc3ccc(-c4ccc5c(c4)OCO5)cc23)cc1 -0.013%
CCc1ccc[n+](-c2nc([O-])sc2C=O)c1 -6.48%
O=S(=O)(Nc1ccc2nc(N3CCOCC3)sc2c1)c1ccccc1 9.86%
COc1ccc(OC)c(C(=O)NC(CC(N)=O)c2ccc(N3CCC(N4CCCCC4)CC3)c([N+](=O)[O-])c2)c1 (stereo not drawn) -2.61%
Oc1ccc(Cn2cc[nH]c2=S)cc1 -1.97%
CC(=O)NC(c1cccs1)c1cc(Br)c2cccnc2c1O (stereo not drawn) 7.37%

Potency, active:
CN(C)c1ccc(C(CNC(=O)c2ccc(F)cc2)c2c[nH]c3ccccc23)cc1 (stereo not drawn) 15.8 µM
CSCCC(NS(=O)(=O)c1ccc(C)cc1)C(=O)N1CCCC1 (stereo not drawn) 35.5 µM
Cc1ccc(C(=O)OC(C)CN2CCOCC2)cc1 (stereo not drawn) 22.4 µM
COc1ccc(-c2c(-c3cc(OC)cc(OC)c3)n(C)c3ccc(-c4ccn[nH]4)cc23)cc1 10 µM
Cc1ccc(-n2c(SCC(=O)Nc3ncc(Cl)cc3Cl)nc3ccccc32)cc1 15.8 µM
CCc1ccc(Nc2ncc3c(n2)CC(c2ccco2)CC3=O)cc1 (stereo not drawn) 11.2 µM
Cc1nc2sc(C(=O)c3ccccc3)c(N)c2c2c1CCCC2 14.1 µM
O=C(c1ccc(CSc2ccccc2)cc1)N1CCCCCC1 10 µM

Source: PubChem BioAssay AID485298 (National Center for Advancing Translational Sciences (NCATS), 2010)
